Test results published in the supplement of paper PMC10849652.
Of roughly 7,900 targets only a part is listed; those with a hit were picked by preference. About 0.6% of all pairs of compound and target were hits.

What follows are targets tested with c1cn2cc(-c3ccc4cn[nH]c4c3)nc(Nc3ccc(N4CCOCC4)cc3)c2n1 [entospletinib] (assay: log2 fold change, soluble protein after heating vs DMSO (PISA); higher = thermal stabilisation; K562 cells, 10 uM, 30 min; active = over 0.2 and 3.5 SD of the protein, either way, in both replicates (recomputed)).
Method in brief: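 Soluble protein was defined as the supernatant after 21,000xg for 90 min. It came from K562 cells at 2×10^6 cells/mL given 10 μM compound for 30 min, heated in aliquots for 3 min across 48°C-58°C, pooled, and extracted in PBS with 0.5% NP-40 at 4°C, and was quantified by TMTpro 16plex LC-MS/MS with equalised channel sums. Thermal stability against control samples, from duplicates, is reported as log2 fold change.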

Sequence of UniProt P52655 (P52655 whole entry, looked up): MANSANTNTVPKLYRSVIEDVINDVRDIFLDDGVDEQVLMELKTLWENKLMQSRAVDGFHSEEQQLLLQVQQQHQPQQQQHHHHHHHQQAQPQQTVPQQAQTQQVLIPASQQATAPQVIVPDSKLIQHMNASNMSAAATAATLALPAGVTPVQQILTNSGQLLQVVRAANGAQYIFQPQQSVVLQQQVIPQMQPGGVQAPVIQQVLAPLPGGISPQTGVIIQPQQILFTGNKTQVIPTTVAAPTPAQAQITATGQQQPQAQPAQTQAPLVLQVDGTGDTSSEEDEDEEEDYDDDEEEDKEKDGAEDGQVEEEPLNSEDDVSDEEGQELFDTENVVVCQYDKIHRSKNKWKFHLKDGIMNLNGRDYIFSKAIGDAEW
Sequence of UniProt P30711 (P30711 whole entry, looked up): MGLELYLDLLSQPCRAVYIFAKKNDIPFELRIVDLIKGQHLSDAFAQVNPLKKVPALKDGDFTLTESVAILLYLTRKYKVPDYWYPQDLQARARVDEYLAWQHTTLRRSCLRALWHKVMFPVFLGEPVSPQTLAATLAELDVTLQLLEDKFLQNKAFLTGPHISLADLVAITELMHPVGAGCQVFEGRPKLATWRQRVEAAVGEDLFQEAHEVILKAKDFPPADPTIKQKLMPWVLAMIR
Sequence of UniProt P06280 (P06280 whole entry, looked up): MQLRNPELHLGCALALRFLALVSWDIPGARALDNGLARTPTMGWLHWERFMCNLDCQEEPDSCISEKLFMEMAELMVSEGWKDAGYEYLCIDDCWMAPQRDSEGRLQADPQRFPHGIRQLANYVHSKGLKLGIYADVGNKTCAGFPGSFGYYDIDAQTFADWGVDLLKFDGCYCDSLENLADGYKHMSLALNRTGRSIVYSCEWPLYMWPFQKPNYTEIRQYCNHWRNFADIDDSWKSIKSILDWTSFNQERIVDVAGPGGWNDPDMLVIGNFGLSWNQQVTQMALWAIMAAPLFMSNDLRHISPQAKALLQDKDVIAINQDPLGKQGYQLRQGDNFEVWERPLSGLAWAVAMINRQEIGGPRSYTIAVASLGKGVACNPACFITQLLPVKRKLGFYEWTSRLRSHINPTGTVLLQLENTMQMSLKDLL
Sequence of UniProt P60520 (P60520 whole entry, looked up): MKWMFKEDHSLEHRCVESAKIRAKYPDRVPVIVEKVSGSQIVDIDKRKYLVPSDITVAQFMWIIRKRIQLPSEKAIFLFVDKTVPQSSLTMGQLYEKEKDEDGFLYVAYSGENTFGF
Sequence of UniProt Q9NZC3 (Q9NZC3 whole entry, looked up): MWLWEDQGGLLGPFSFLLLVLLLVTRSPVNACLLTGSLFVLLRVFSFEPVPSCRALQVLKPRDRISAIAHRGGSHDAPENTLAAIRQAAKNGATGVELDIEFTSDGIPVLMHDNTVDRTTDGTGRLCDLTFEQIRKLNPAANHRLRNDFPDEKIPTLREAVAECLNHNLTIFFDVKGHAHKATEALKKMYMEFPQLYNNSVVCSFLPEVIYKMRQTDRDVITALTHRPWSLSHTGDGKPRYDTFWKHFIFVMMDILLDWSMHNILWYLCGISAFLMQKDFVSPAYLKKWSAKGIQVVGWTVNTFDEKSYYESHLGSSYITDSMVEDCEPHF
Sequence of UniProt P14324 (P14324 whole entry, looked up): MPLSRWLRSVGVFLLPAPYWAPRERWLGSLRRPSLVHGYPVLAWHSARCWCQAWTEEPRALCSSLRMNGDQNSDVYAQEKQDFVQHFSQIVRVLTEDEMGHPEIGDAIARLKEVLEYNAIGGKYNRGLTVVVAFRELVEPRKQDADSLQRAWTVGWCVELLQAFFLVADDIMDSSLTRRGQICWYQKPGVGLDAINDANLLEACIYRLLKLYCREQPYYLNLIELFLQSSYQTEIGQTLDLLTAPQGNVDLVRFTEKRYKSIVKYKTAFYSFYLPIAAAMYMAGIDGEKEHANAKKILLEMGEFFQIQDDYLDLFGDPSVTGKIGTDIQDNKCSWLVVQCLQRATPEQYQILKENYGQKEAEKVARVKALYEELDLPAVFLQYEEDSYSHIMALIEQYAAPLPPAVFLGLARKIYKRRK
Sequence of UniProt O15228 (O15228 whole entry, looked up): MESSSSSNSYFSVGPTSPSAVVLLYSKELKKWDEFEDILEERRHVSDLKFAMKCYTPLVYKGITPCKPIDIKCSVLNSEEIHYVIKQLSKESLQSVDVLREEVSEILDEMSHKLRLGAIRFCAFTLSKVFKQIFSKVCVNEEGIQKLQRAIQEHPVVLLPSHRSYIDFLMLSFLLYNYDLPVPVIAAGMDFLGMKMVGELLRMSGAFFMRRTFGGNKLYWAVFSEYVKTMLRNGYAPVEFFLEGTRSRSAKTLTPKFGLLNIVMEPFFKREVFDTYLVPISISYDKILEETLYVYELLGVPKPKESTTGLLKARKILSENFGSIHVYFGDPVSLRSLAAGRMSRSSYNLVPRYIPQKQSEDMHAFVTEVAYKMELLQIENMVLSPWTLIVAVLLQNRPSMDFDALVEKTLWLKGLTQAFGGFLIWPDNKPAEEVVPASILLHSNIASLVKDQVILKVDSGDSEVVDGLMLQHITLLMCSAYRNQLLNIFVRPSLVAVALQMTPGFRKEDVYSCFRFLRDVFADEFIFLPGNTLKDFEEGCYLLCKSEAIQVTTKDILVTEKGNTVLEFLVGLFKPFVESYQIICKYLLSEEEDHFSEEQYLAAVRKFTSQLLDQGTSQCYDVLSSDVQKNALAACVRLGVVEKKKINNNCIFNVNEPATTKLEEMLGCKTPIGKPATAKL
Sequence of UniProt Q14956 (Q14956 whole entry, looked up): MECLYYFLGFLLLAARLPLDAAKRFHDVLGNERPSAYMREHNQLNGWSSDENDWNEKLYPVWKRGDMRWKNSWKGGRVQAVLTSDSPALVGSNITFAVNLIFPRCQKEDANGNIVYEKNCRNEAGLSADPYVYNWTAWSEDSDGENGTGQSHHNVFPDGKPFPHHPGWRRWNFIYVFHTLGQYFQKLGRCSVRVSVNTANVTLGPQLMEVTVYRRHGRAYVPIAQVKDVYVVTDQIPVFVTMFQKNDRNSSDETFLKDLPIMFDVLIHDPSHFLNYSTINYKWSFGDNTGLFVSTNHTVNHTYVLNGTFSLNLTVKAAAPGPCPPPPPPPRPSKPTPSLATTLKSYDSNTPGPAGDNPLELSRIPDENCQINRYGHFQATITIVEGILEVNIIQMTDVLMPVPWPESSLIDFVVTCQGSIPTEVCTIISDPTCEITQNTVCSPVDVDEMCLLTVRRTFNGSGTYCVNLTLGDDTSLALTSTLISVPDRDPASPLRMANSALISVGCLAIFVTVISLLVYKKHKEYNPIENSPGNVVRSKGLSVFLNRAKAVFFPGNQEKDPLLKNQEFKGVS
Sequence of UniProt Q14527 (Q14527 whole entry, looked up): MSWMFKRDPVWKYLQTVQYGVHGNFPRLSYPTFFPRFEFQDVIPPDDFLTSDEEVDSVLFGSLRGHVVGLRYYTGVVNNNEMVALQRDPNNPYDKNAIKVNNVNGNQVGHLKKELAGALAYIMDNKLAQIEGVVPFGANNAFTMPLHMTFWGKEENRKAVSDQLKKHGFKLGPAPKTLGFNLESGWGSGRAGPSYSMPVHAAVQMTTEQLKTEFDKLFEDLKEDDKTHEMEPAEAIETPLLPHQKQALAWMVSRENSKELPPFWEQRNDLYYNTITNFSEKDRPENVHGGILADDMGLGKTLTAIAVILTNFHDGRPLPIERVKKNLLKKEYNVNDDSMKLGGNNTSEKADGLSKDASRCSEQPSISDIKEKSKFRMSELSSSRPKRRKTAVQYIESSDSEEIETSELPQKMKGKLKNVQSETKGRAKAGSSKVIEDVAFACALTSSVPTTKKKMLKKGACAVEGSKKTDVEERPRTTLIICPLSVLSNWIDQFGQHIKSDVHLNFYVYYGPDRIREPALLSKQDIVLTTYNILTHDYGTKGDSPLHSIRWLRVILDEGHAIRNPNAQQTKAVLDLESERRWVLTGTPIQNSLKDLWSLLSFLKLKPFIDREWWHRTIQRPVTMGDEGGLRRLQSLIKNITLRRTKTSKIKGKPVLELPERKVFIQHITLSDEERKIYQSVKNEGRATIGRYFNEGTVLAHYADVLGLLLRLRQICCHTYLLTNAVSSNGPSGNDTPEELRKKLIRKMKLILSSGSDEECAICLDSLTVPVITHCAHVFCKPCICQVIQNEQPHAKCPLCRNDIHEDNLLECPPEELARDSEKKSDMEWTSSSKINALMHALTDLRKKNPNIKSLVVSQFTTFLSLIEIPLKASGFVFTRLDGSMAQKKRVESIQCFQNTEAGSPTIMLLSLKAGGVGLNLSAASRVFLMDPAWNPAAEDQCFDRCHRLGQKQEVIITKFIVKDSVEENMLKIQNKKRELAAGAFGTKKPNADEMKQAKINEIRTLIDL
Sequence of UniProt Q8N9F7 (Q8N9F7 whole entry, looked up): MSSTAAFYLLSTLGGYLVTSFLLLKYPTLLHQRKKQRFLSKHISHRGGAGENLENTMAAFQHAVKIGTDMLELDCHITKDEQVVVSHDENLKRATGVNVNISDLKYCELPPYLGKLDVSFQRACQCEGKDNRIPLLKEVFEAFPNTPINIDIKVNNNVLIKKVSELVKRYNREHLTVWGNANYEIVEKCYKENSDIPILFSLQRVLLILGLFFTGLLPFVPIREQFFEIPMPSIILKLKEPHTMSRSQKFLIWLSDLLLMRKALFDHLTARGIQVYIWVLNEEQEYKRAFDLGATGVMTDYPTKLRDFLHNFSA
Sequence of UniProt O00458 (O00458 whole entry, looked up): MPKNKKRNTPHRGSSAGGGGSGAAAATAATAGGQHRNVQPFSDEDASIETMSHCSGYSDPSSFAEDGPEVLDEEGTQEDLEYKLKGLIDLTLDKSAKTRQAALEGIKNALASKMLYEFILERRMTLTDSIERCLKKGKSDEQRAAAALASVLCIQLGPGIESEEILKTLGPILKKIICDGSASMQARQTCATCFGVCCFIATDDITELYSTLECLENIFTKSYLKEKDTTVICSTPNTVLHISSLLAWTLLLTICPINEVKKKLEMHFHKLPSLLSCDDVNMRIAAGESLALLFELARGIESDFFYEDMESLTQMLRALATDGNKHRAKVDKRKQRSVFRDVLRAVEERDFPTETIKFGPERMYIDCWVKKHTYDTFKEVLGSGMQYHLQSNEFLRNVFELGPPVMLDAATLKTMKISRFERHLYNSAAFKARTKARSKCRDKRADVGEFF

Row | Target | log2 fold change
1 | GINS2 (UniProt Q9Y248) | 0.012 (inactive)
2 | IFRD1 (UniProt O00458) | 0.243 (inactive)
3 | FHOD1 (UniProt Q9Y613) | 0.209 (inactive)
4 | FRA10AC1 isoform 3 (UniProt Q70Z53) | -0.003 (inactive)
5 | GID4 (UniProt Q8IVV7) | -0.021 (inactive)
6 | FDXR isoform 7 (UniProt P22570) | -0.032 (inactive)
7 | HLTF (UniProt Q14527) | 0.045 (inactive)
8 | GDPD1 (UniProt Q8N9F7) | 0.04 (inactive)
9 | GNPAT (UniProt O15228) | 0.003 (inactive)
10 | GTF2A1 (UniProt P52655) | 0.051 (inactive)
11 | GLA (UniProt P06280) | 0.017 (inactive)
12 | H3-3A (UniProt P84243) | -0.131 (inactive)
13 | GSTM4 (UniProt Q03013) | 0.036 (inactive)
14 | GSTO1 (UniProt P78417) | -0.046 (inactive)
15 | HDAC10 (UniProt Q969S8) | 0.058 (inactive)
16 | GBA2 (UniProt Q9HCG7) | -0.108 (inactive)
17 | GALNT2 (UniProt Q10471) | -0.041 (inactive)
18 | FDPS (UniProt P14324) | -0.007 (inactive)
19 | IFRD2 isoform 2 (UniProt Q12894) | 0.29 (inactive)
20 | GLUD2 (UniProt P49448) | 0.14 (inactive)

Row | Target | log2 fold change
21 | FDFT1 (UniProt P37268) | -0.019 (inactive)
22 | GALNT4 (UniProt Q8N4A0) | -0.015 (inactive)
23 | GABARAPL2 (UniProt P60520) | -0.032 (inactive)
24 | HIKESHI (UniProt Q53FT3) | 0.088 (inactive)
25 | FKBP4 (UniProt Q02790) | -0.019 (inactive)
26 | GDE1 (UniProt Q9NZC3) | 0 (inactive)
27 | HP1BP3 (UniProt Q5SSJ5) | 0.014 (inactive)
28 | GATA1 (UniProt P15976) | 0.102 (inactive)
29 | GIGYF2 (UniProt Q6Y7W6) | -0.02 (inactive)
30 | HSPA8 (UniProt P11142) | 0.043 (inactive)
31 | FIS1 (UniProt Q9Y3D6) | 0.038 (inactive)
32 | GPNMB (UniProt Q14956) | 0 (inactive)
33 | HADHA (UniProt P40939) | 0.01 (inactive)
34 | GOLGA8R (UniProt I6L899) | -0.056 (inactive)
35 | HIST2H2BF isoform 2 (UniProt Q5QNW6) | 0.06 (inactive)
36 | H1FX (UniProt Q92522) | 0.02 (inactive)
37 | FUT8 (UniProt Q9BYC5) | -0.048 (inactive)
38 | GYS1 (UniProt P13807) | 0.782 (active)
39 | HMG20A (UniProt Q9NP66) | -0.049 (inactive)
40 | GSTT1 (UniProt P30711) | 0.013 (inactive)
